Tested on: Vero E6 infected with SARS-CoV-2
Experiment: inhibition of SARS-CoV-2 cytopathic effect; higher = more antiviral protection, active = above 15
Details: 48 h

Structure (SMILES) | inhibition of SARS-CoV-2 cytopathic effect (1 nM) | inhibition of SARS-CoV-2 cytopathic effect (8.33 nM) | inhibition of SARS-CoV-2 cytopathic effect (100 nM) | inhibition of SARS-CoV-2 cytopathic effect (833.33 nM) | inhibition of SARS-CoV-2 cytopathic effect (10000 nM)
O=C(O)CCc1c(C(=O)O)[nH]c2cc(Cl)cc(Cl)c12 | 0.7% (inactive) | 2.79% (inactive) | 1.68% (inactive) | -2.26% (inactive) | 0.81% (inactive)
Cc1cc(O)c(C(C)C)cc1Cl [chlorothymol] | 0.21% (inactive) | 0.56% (inactive) | 2.72% (inactive) | 0.49% (inactive) | -5.16% (inactive)
OC[C@@H](O)[C@@H](O)CO [erythritol] | -0.84% (inactive) | -2.36% (inactive) | -2.74% (inactive) | 0.56% (inactive) | 0.5% (inactive)
CC(C)Cc1ccc(C(C)C(=O)NO)cc1 (stereo not given) [ibuproxam] | 1.38% (inactive) | 1.54% (inactive) | 0.99% (inactive) | 2.87% (inactive) | 1.73% (inactive)
Cc1sc(C)c(C(=O)NC2(c3ccc(C(=O)O)cc3)CC2)c1Cc1ccc(C(F)(F)F)cc1 | -1.32% (inactive) | -0.56% (inactive) | -0.49% (inactive) | -1.38% (inactive) | 1.12% (inactive)
N[C@@H](CS)C(=O)O [L-cysteine] | 1.7% (inactive) | -1.19% (inactive) | -0.65% (inactive) | -1.16% (inactive) | -5.76% (inactive)
C/C(=N\NC(=N)N)c1cc(NC(=O)CCCCCCCCC(=O)Nc2cc(/C(C)=N/NC(=N)N)cc(/C(C)=N/NC(=N)N)c2)cc(/C(C)=N/NC(=N)N)c1 [semapimod] | 1.18% (inactive) | 2.42% (inactive) | 5.39% (inactive) | 7.62% (inactive) | 7.5% (inactive)
O=C(c1ccc(Cl)cc1)N(Cc1ccccc1)C1CCCCC1 | -1.58% (inactive) | -1.87% (inactive) | 1.24% (inactive) | -0.21% (inactive) | -2.35% (inactive)
c1ccc(-c2n[nH]c3c2oc2ccccc23)cc1 | -0.45% (inactive) | -5.74% (inactive) | 1% (inactive) | 2.4% (inactive) | -0.82% (inactive)
Cc1noc(C)c1-c1ccc(-c2cc(C(N)=O)c(NC(N)=O)s2)c(O[C@H]2CCNC2)c1 | 1.7% (inactive) | 2.12% (inactive) | 2.46% (inactive) | -12.1% (inactive) | 2.19% (inactive)
COc1cc2ncnc(Nc3ccc(O)c(Br)c3)c2cc1OC | 0.67% (inactive) | -0.59% (inactive) | -3.04% (inactive) | -5.16% (inactive) | -9.51% (inactive)
CCOc1ccc(Cc2cc([C@]34OC[C@](CO)(O3)[C@@H](O)[C@H](O)[C@H]4O)ccc2Cl)cc1 [ertugliflozin] | -4.37% (inactive) | -4.65% (inactive) | -2.3% (inactive) | -0.17% (inactive) | 0.59% (inactive)
CC(=O)N[C@H](Cc1ccc2ccccc2c1)C(=O)N[C@H](Cc1ccc(Cl)cc1)C(=O)N[C@H](Cc1cccnc1)C(=O)N[C@@H](CO)C(=O)N[C@@H](Cc1ccc(NC(=O)[C@@H]2CC(=O)NC(=O)N2)cc1)C(=O)N[C@H](Cc1ccc(NC(N)=O)cc1)C(=O)N[C@@H](CC(C)C)C(=O)N[C@@H](CCCCNC(C)C)C(=O)N1CCC[C@H]1C(=O)N[C@H](C)C(N)=O [degarelix] | -0.25% (inactive) | 1.93% (inactive) | 3.06% (inactive) | 1.45% (inactive) | 2.25% (inactive)
Cc1oc2ccccc2c1CNC(=O)NCc1cccs1 | -0.41% (inactive) | 1.63% (inactive) | 0.18% (inactive) | -0.46% (inactive) | 3.09% (inactive)
CN1CCN(c2cc(-c3ccccc3)nc(N)n2)CC1 | 2.02% (inactive) | 3.76% (inactive) | 2.45% (inactive) | 4.99% (inactive) | 2.49% (inactive)
COc1cc2cc(c1Cl)N(C)C(=O)C[C@H](OC(=O)C(C)C)[C@]1(C)O[C@@H]1[C@H](C)[C@@H]1C[C@@](O)(NC(=O)O1)[C@H](OC)/C=C/C=C(\C)C2 [ansamitocin-p-3] | 2.87% (inactive) | -1.3% (inactive) | -3.14% (inactive) | -0.53% (inactive) | 0.75% (inactive)
CSc1nc(NC2CCCC2)c([N+](=O)[O-])c(NC2CCCC2)n1 | -0.65% (inactive) | -0.38% (inactive) | 1.31% (inactive) | -0.4% (inactive) | -0.11% (inactive)

Structure (SMILES) | inhibition of SARS-CoV-2 cytopathic effect (1 nM) | inhibition of SARS-CoV-2 cytopathic effect (8.33 nM) | inhibition of SARS-CoV-2 cytopathic effect (100 nM) | inhibition of SARS-CoV-2 cytopathic effect (833.33 nM) | inhibition of SARS-CoV-2 cytopathic effect (10000 nM)
Cc1ccc(C(=O)Nc2ccc(S(=O)(=O)O)c3cc(S(=O)(=O)O)cc(S(=O)(=O)O)c23)cc1NC(=O)c1cccc(NC(=O)Nc2cccc(C(=O)Nc3cc(C(=O)Nc4ccc(S(=O)(=O)O)c5cc(S(=O)(=O)O)cc(S(=O)(=O)O)c45)ccc3C)c2)c1 [suramin] | 0.16% (inactive) | 0.17% (inactive) | 0.66% (inactive) | -0.75% (inactive) | 1.44% (inactive)
c1ccc(C2CN3CCSC3=N2)cc1 (stereo not given) [tetramisole] | 0.71% (inactive) | 1.55% (inactive) | 0.335% (inactive) | 6.51% (inactive) | 2.84% (inactive)
C/C=C(/C)C(=O)O[C@H]1[C@H](OC(C)=O)[C@@]2(CO)C(CC1(C)C)C1=CCC3[C@@]4(C)CCC(O[C@@H]5O[C@H](C(=O)O)[C@@H](O[C@@H]6O[C@H](CO)[C@@H](O)[C@H](O)[C@H]6O)[C@H](O)[C@H]5O[C@@H]5O[C@H](CO)[C@@H](O)[C@H](O)[C@H]5O)[C@](C)(CO)C4CC[C@@]3(C)[C@]1(C)C[C@H]2O.C/C=C(\C)C(=O)O[C@H]1[C@H](OC(C)=O)[C@@]2(CO)C(CC1(C)C)C1=CCC3[C@@]4(C)CCC(O[C@@H]5O[C@H](C(=O)O)[C@@H](O[C@@H]6O[C@H](CO)[C@@H](O)[C@H](O)[C@H]6O)[C@H](O)[C@H]5O[C@@H]5O[C@H](CO)[C@@H](O)[C@H](O)[C@H]5O)[C@](C)(CO)C4CC[C@@]3(C)[C@]1(C)C[C@H]2O (stereo not given in full) [escin] | -2.05% (inactive) | -1.77% (inactive) | -0.38% (inactive) | -4.84% (inactive) | -27.8% (inactive)
CCN[C@H]1CN(CCCOC)S(=O)(=O)c2sc(S(N)(=O)=O)cc21 [brinzolamide] | 0.37% (inactive) | -1.59% (inactive) | -2.91% (inactive) | -1.67% (inactive) | -2.11% (inactive)
C=C1CC[C@H](O)C/C1=C/C=C1\CCC[C@]2(C)[C@@H]([C@H](C)CCCC(C)C)CC[C@@H]12 [cholecalciferol] | -2.37% (inactive) | -2.07% (inactive) | -1.56% (inactive) | -2.03% (inactive) | 0.91% (inactive)
CCOc1ccc(Nc2nc(-c3c(C)nc4ccccn34)cs2)cc1 | -1.73% (inactive) | -0.39% (inactive) | -1.68% (inactive) | 2.2% (inactive) | 1.71% (inactive)
C[C@@H]1C[C@H]2[C@@H]3CCC4=CC(=O)C=C[C@]4(C)[C@@]3(F)[C@@H](O)C[C@]2(C)[C@@]1(O)C(=O)COP(=O)(O)O | -1.27% (inactive) | 0.18% (inactive) | -1.45% (inactive) | -3.81% (inactive) | 0.77% (inactive)
CN1C[C@@H](NS(=O)(=O)N(C)C)C[C@@H]2c3cccc4c3c(cn4C)C[C@H]21 [mesulergine] | -0.67% (inactive) | 0.79% (inactive) | 0.56% (inactive) | 0.39% (inactive) | 1.25% (inactive)
COC(=O)C1=CO[C@@H](O)[C@@H]2C(CO)=CC[C@H]12 [genipin] | -1.26% (inactive) | 1% (inactive) | 0.94% (inactive) | -0.49% (inactive) | -0.89% (inactive)
COc1ccc(CCN2CCN(CCCc3ccccc3)CC2)cc1OC [cutamesine] | 1.71% (inactive) | 0.69% (inactive) | 3.33% (inactive) | 2.23% (inactive) | -5.76% (inactive)
Cn1cc(-c2ccc3c(c2)CCN3C(=O)Cc2cccc(C(F)(F)F)c2)c2c(N)ncnc21 | 0.06% (inactive) | 0.68% (inactive) | 1.48% (inactive) | 32.5% (active) | 27.7% (active)
COc1ccc(Nc2ncnc3ccc(OC)cc23)cc1 | 4.07% (inactive) | 6.4% (inactive) | 6.26% (inactive) | 1.4% (inactive) | -3.12% (inactive)
C=C(C)[C@@H]1CC[C@]2(C(=O)O)CC[C@]3(C)[C@H](CC[C@@H]4[C@@]5(C)CC[C@H](OC(=O)CC(C)(C)C(=O)O)C(C)(C)[C@@H]5CC[C@]43C)[C@@H]12 [bevirimat-dimeglumine] | -1.52% (inactive) | 0.9% (inactive) | 2.72% (inactive) | 0.6% (inactive) | -0.27% (inactive)
O=C(O)c1cc2cccc([N+](=O)[O-])c2[nH]1 | -1.29% (inactive) | 0.14% (inactive) | -0.8% (inactive) | 0.27% (inactive) | 1.27% (inactive)
c1ccc(CCNc2nc(-c3ccccc3)cs2)cc1 [fanetizole] | -2.03% (inactive) | 1.7% (inactive) | -2.73% (inactive) | -0.64% (inactive) | 1.58% (inactive)
COC(=O)C1=C(C)NC(C)=C([N+](=O)[O-])[C@@H]1c1ccccc1C(F)(F)F (racemic) | 2% (inactive) | -0.15% (inactive) | -1.34% (inactive) | 2.63% (inactive) | 4.88% (inactive)
COC1CCN(C(=O)c2cc(Cc3n[nH]c(=O)c4ccccc34)ccc2F)CC1 | -0.72% (inactive) | 7.33% (inactive) | 4.58% (inactive) | 3.41% (inactive) | 4.58% (inactive)
